# Reference: the supplement of paper PMC7724964
# ± gives the standard deviation of the averaged measurements.
# T1: ARID4A 568-634 Tudor-knot (domain begin residue: 568, domain end residue: 634), P29374
# T1 chain: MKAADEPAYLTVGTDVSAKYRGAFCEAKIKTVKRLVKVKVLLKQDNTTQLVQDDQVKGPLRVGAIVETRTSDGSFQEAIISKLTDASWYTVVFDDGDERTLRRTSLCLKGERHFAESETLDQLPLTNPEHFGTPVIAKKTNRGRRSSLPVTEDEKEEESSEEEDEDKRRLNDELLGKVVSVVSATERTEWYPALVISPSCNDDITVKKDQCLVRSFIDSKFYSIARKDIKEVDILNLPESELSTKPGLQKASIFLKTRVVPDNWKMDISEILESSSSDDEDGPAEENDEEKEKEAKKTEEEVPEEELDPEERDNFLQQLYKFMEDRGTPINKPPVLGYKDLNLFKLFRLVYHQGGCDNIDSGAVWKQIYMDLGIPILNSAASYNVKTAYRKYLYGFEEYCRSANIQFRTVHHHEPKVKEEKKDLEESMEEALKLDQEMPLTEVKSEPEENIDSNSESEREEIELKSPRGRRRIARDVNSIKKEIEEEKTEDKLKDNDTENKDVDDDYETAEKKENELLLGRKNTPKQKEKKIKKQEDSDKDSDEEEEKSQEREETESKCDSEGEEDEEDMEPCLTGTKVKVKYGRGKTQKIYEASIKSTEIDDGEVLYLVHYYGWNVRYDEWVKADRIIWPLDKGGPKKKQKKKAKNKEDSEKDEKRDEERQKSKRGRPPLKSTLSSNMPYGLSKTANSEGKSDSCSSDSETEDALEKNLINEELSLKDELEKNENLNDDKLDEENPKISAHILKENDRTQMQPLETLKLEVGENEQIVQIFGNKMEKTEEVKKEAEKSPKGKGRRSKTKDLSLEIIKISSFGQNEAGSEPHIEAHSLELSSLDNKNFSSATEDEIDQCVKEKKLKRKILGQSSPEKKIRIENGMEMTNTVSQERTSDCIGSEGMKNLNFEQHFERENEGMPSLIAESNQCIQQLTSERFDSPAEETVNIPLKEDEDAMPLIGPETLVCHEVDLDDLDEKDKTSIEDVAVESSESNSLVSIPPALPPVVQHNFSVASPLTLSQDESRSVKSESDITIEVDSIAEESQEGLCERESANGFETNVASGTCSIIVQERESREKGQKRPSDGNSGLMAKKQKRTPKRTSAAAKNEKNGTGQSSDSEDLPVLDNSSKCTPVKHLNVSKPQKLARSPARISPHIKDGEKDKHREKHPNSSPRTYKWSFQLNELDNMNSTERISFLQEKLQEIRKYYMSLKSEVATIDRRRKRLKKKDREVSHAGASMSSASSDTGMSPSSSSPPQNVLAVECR
# T2: SND1 650-910 TUDOR+SNase (domain begin residue: 650, domain end residue: 910), Q7KZF4
# T2 chain: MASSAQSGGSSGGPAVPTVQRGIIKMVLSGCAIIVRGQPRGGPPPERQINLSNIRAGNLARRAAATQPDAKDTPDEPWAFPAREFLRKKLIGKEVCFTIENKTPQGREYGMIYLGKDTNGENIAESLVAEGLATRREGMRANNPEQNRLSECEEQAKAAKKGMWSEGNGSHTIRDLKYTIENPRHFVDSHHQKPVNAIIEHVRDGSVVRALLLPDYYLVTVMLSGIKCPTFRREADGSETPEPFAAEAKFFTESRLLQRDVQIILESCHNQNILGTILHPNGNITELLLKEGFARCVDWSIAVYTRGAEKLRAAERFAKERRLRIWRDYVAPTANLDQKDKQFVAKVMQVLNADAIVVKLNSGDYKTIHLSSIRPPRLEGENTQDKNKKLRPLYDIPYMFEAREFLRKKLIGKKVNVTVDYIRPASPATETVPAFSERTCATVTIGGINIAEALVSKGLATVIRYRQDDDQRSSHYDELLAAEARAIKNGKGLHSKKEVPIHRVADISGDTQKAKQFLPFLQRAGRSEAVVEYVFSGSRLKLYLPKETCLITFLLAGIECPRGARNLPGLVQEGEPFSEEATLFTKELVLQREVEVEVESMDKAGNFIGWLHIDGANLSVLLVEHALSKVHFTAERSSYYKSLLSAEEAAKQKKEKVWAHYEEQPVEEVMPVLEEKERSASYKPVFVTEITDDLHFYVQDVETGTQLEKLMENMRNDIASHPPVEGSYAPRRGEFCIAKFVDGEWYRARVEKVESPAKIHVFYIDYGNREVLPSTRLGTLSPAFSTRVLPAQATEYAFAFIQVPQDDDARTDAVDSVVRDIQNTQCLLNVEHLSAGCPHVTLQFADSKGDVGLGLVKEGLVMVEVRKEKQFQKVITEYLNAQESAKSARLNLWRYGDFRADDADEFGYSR
# T3: TDRD1 261-449 TUDOR (domain begin residue: 261, domain end residue: 449), Q9BXT4
# T3 chain: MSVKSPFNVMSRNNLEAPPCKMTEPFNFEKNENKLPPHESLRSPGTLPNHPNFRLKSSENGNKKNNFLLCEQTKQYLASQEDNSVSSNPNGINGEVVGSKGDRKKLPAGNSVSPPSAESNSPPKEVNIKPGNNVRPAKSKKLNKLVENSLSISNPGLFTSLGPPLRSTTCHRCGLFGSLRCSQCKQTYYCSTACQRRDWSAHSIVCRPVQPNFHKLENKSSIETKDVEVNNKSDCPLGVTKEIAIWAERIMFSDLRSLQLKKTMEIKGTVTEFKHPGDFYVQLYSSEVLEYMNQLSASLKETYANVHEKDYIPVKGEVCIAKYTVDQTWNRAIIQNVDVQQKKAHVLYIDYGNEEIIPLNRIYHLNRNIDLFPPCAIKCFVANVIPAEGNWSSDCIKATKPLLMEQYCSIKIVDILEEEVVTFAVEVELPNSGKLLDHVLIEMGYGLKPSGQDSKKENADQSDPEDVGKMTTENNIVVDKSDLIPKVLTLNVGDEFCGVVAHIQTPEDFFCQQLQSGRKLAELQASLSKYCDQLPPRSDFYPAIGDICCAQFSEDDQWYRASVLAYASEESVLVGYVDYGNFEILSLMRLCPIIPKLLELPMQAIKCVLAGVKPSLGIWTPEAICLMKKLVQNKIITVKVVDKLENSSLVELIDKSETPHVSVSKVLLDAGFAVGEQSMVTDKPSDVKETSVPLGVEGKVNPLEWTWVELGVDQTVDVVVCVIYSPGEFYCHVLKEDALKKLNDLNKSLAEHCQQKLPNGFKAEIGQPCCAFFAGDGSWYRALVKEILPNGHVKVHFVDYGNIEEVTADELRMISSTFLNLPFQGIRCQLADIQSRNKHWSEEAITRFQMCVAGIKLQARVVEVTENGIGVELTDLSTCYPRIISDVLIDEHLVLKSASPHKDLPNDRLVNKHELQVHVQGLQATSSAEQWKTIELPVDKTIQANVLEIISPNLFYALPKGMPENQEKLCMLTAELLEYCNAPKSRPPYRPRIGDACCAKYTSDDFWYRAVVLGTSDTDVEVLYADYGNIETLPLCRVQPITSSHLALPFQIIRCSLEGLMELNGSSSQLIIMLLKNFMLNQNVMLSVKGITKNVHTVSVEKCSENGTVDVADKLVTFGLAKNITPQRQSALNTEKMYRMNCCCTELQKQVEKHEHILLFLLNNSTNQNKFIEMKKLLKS
# T4: TDRKH 290-430 TUDOR+SNase (domain begin residue: 290, domain end residue: 430), Q9Y2W6
# T4 chain: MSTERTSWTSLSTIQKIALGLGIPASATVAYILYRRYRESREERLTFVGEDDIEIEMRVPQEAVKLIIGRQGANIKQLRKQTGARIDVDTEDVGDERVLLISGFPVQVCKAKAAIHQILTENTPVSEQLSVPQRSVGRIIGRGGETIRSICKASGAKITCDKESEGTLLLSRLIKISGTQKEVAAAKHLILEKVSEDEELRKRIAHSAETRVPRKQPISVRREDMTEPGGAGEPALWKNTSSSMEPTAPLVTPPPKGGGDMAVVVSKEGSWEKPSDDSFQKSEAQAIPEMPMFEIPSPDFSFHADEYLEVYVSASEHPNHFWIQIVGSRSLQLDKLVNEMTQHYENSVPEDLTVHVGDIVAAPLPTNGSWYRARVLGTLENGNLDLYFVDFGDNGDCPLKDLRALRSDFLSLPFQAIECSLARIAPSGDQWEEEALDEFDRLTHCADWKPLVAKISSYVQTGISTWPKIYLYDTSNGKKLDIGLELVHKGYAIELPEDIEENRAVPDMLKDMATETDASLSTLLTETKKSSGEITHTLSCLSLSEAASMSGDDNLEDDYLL
# Molecular target: T1, ARID4A 568-634 Tudor-knot (domain begin …
# Test: phage ELISA signal ratio (GST-PRM binding over GST background); higher = stronger binding of peptide-phage to the PRM
# Protocol: (§1)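 Phage-displayed random hexadecapeptides (Cys-free, flanked by invariant Gly linkers, fused to the M13 P8 major coat protein) were selected over 5 rounds against GST-fused human PRM domains. Individual clones from rounds 4-5 were tested by phage ELISA, and positive clones binding the target but not GST were sequenced. Values are the ELISA signal ratio of target over background (GST); the background signal is given separately.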
row,Binder,phage ELISA signal ratio
1,DGWGWDHIEIEMPYEE,12.4
2,STDIWDMWREWNEIDM,9.5 ± 0.67

# Molecular target: T2, SND1 650-910 TUDOR+SNase (domain begin …
# Test: as above
# Protocol: as §1
row,Binder,phage ELISA signal ratio
1,DGWGWDHIEIEMPYEE,8.36

# Molecular target: KMT2C 1055-1137 PHD (domain begin residue: 1055, domain end residue: 1137)
# Test: as above
# Protocol: as §1
row,Binder,phage ELISA signal ratio
1,STDIWDMWREWNEIDM,6.74

# Molecular target: KMT2C 995-1055 PHD (domain begin residue: 995, domain end residue: 1055)
# Test: as above
# Protocol: as §1
row,Binder,phage ELISA signal ratio
1,STDIWDMWREWNEIDM,5.38

# Molecular target: SETD1A 2-220 RRM_1 (domain begin residue: 2, domain end residue: 220), O15047
# Sequence (O15047 whole entry): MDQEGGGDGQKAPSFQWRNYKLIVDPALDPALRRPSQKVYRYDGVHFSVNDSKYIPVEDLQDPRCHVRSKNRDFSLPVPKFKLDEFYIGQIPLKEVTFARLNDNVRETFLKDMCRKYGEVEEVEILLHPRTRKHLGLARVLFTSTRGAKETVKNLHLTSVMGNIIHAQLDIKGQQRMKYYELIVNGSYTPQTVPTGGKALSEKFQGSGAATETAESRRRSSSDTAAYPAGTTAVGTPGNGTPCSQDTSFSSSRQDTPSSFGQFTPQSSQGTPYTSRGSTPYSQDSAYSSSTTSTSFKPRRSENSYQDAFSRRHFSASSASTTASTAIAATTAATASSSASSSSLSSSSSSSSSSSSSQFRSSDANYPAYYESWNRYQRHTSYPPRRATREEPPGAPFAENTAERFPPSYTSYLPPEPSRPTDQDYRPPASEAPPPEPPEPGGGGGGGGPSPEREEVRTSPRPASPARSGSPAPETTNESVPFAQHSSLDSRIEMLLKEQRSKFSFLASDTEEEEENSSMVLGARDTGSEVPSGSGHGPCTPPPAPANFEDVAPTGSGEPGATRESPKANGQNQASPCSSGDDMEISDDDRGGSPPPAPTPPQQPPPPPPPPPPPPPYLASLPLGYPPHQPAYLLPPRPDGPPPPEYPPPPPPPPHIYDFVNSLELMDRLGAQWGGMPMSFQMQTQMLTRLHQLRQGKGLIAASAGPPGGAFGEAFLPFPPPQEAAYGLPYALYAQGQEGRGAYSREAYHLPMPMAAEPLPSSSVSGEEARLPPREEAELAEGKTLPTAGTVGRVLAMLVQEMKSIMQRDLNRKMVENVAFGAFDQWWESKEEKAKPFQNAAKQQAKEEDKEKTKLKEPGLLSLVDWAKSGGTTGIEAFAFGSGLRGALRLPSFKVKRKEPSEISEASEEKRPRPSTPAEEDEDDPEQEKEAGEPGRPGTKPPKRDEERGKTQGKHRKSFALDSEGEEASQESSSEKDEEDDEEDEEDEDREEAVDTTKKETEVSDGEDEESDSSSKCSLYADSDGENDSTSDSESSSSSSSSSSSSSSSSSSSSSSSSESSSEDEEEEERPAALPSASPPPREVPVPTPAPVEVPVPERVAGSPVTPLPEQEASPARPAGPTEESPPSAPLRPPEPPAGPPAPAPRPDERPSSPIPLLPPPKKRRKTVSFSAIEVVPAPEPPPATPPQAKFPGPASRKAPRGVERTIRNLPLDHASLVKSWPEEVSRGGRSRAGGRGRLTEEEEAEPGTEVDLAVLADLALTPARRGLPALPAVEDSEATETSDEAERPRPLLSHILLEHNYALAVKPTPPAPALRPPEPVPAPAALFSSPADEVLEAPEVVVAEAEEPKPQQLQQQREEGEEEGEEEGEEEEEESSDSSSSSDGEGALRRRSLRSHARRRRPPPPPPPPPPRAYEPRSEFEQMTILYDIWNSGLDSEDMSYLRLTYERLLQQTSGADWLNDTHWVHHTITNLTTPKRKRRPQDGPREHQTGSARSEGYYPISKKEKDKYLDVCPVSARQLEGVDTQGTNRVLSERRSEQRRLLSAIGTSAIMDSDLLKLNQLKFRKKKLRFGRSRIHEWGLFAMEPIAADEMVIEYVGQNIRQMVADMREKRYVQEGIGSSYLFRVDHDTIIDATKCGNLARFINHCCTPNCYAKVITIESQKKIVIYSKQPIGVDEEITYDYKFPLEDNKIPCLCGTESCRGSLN
# Test: as above
# Protocol: as §1
row,Binder,phage ELISA signal ratio
1,STDIWDMWREWNEIDM,12

# Molecular target: T3, TDRD1 261-449 TUDOR (domain begin …
# Test: as above
# Protocol: as §1
row,Binder,phage ELISA signal ratio
1,STDIWDMWREWNEIDM,9.16

# Molecular target: T4, TDRKH 290-430 TUDOR+SNase (domain begin …
# Test: as above
# Protocol: as §1
row,Binder,phage ELISA signal ratio
1,STDIWDMWREWNEIDM,6.85
